# PubChem BioAssay (NCATS)
# Inconclusive results are not listed. Entries that show only a call come without a potency. Values without a mark were called inactive. Activity calls are given as the source filed them. Calls come from the whole dose curve; as a rule, active = well fitted cell-killing curve with a large enough effect; inconclusive = small, poorly fitted or top-dose-only effect, or effect the other way; inactive = no such curve, though single readings can be large or run the other way.
# Columns and labels:
# [1] = Quantitative High-Throughput drug screen in 47 multiple myeloma cell lines against the NCATS MIPE library collection: MM1R_ATCC cell viability assay (AID 1918981); note: nearly all actives have a fitted effect of over 35% in size
# Summary of the method: (§1)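 Readout: median RLU from CellTiter-Glo after 5 min at room temperature. Preceding step was 48 h drug treatment of 500 cells/well at 37 °C, 5% CO2, with DMSO-only and media-only control wells.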
# [2] = Quantitative High-Throughput drug screen in 47 multiple myeloma cell lines against the NCATS MIPE library collection: LP1_DSMZ cell viability assay (AID 1918982); note: nearly all actives have a fitted effect of over 35% in size
# Summary of the method: as §1
# [3] = Quantitative High-Throughput drug screen in 47 multiple myeloma cell lines against the NCATS MIPE library collection: KMS28PE_JCRB cell viability assay (AID 1918983); note: nearly all actives have a fitted effect of over 35% in size
# Summary of the method: as §1
# [4] = Quantitative High-Throughput drug screen in 47 multiple myeloma cell lines against the NCATS MIPE library collection: L363_DSMZ cell viability assay (AID 1918984); conditions: L363 myeloma viability, CellTiter-Glo ATP luminescence, 48 h; viability (% of control): at 45.8 µM (top of the series); note: nearly all actives have a fitted effect of over 40% in size
# Summary of the method: as §1
# [5] = Quantitative High-Throughput drug screen in 47 multiple myeloma cell lines against the NCATS MIPE library collection: KMS34_JCRB cell viability assay (AID 1918985); note: nearly all actives have a fitted effect of over 40% in size
# Summary of the method: as §1
# [6] = Quantitative High-Throughput drug screen in 47 multiple myeloma cell lines against the NCATS MIPE library collection: OCIMY7_PLB cell viability assay (AID 1918987); conditions: OCI-MY7 myeloma viability, CellTiter-Glo ATP, 48 h; viability (% of DMSO): at 45.8 µM (top of the series); note: nearly all actives have a fitted effect of over 65% in size
# Summary of the method: as §1
# [7] = Quantitative High-Throughput drug screen in 47 multiple myeloma cell lines against the NCATS MIPE library collection: OPM1_PLB cell viability assay (AID 1918989); note: nearly all actives have a fitted effect of over 40% in size
# Summary of the method: as §1
# [8] = Quantitative High-Throughput drug screen in 47 multiple myeloma cell lines against the NCATS MIPE library collection: XG6_PLB cell viability assay (AID 1919865); note: nearly all actives have a fitted effect of over 40% in size
# Summary of the method: as §1
# [9] = Quantitative High-Throughput drug screen in 47 multiple myeloma cell lines against the NCATS MIPE library collection: XG1_PLB cell viability assay (AID 1919866); note: nearly all actives have a fitted effect of over 35% in size
# Summary of the method: as §1
# [10] = Quantitative High-Throughput drug screen in 47 multiple myeloma cell lines against the NCATS MIPE library collection: UTMC2_PLB cell viability assay (AID 1919868); conditions: CellTiter-Glo ATP luminescence, 48 h; viability (% of DMSO control): at 45.8 µM (top of the series); note: nearly all actives have a fitted effect of over 55% in size
# Summary of the method: as §1
# [11] = Quantitative High-Throughput drug screen in 47 multiple myeloma cell lines against the NCATS MIPE library collection: PE2_PLB cell viability assay (AID 1919869); note: nearly all actives have a fitted effect of over 35% in size
# Summary of the method: as §1
# [12] = Quantitative High-Throughput drug screen in 47 multiple myeloma cell lines against the NCATS MIPE library collection: RPMI8226_ATCC cell viability assay (AID 1919871); note: nearly all actives have a fitted effect of over 30% in size
# Summary of the method: as §1
# [13] = Quantitative High-Throughput drug screen in 47 multiple myeloma cell lines against the NCATS MIPE library collection: OPM2_DSMZ cell viability assay (AID 1919872); note: nearly all actives have a fitted effect of over 30% in size
# Summary of the method: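 Relative luminescence from CellTiter-Glo served as the viability signal, referenced to DMSO-treated (100%) and cell-free medium (0%) controls. Treatment lasted 48 hours at 37C with 500 cells per well.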
# [14] = Quantitative High-Throughput drug screen in 47 multiple myeloma cell lines against the NCATS MIPE library collection: KMS11_JCRBsus cell viability assay (AID 1919873); note: nearly all actives have a fitted effect of over 50% in size
# Summary of the method: as §1
# [15] = Quantitative High-Throughput drug screen in 47 multiple myeloma cell lines against the NCATS MIPE library collection: OCIMY5_PLB cell viability assay (AID 1918988); note: nearly all actives have a fitted effect of over 65% in size
# Summary of the method: as §1
# [16] = Quantitative High-Throughput drug screen in 47 multiple myeloma cell lines against the NCATS MIPE library collection: SKMM1_PLB cell viability assay (AID 1919863); conditions: SKMM1 myeloma viability, CellTiter-Glo ATP, 48 h; viability: active compounds read low; note: nearly all actives have a fitted effect of over 35% in size
# Summary of the method: as §1
# [17] = Quantitative High-Throughput drug screen in 47 multiple myeloma cell lines against the NCATS MIPE library collection: U266_ATCC cell viability assay (AID 1919864); note: nearly all actives have a fitted effect of over 35% in size
# Summary of the method: as §1
# [18] = Quantitative High-Throughput drug screen in 47 multiple myeloma cell lines against the NCATS MIPE library collection: KMS28BM_JCRB cell viability assay (AID 1919874); note: nearly all actives have a fitted effect of over 35% in size
# Summary of the method: as §1
# [19] = Quantitative High-Throughput drug screen in 47 multiple myeloma cell lines against the NCATS MIPE library collection: VP6_DJ cell viability assay (AID 1919867); note: nearly all actives have a fitted effect of over 40% in size
# Summary of the method: as §1
# [20] = Quantitative High-Throughput drug screen in 47 multiple myeloma cell lines against the NCATS MIPE library collection: PCM6_Riken cell viability assay (AID 1919870); note: nearly all actives have a fitted effect of over 30% in size
# Summary of the method: as §1
# Potency is the fitted concentration of half-maximal effect.
Compound,Potency [1],Potency [2],Potency [3],Potency [4],Potency [5],Potency [6],Potency [7],Potency [8],Potency [9],Potency [10],Potency [11],Potency [12],Potency [13],Potency [14],Potency [15],Potency [16],Potency [17],Potency [18],Potency [19],Potency [20]
CC(C)=CCCC(C)=CCCC(C)=CCCC(C)=CCCC(C)=CCCC(C)=CCCC(C)=CCCC(C)=CCCC(C)=CCO,inactive,inactive,inactive,inactive,inactive,inactive,inactive,inactive,inactive,inactive,inactive,inactive,inactive,inactive,,,,,,
COc1c(C)c2c(c(O)c1CC=C(C)CCC(=O)OCCN1CCOCC1)C(=O)OC2,11.8 µM (active),6.62 µM (active),4.69 µM (active),,5.9 µM (active),3.72 µM (active),8.33 µM (active),,,,4.18 µM (active),4.18 µM (active),13.2 µM (active),,5.26 µM (active),4.18 µM (active),8.33 µM (active),3.32 µM (active),,
CC=C1C2C=C(C)CC1(N)c1ccc(=O)[nH]c1C2 (centres undefined),inactive,inactive,inactive,inactive,,inactive,inactive,inactive,inactive,,inactive,inactive,,inactive,,,inactive,inactive,,
C=C[C@@H]1CN2CCC1C[C@@H]2C(O)c1ccnc2ccc(OC)cc12 (some centres undefined),18.7 µM (active),inactive,16.6 µM (active),inactive,,,,,,,inactive,,inactive,inactive,3.32 µM (active),,10.5 µM (active),inactive,,
C[C@@H]1O[C@@H](O[C@H]2CC[C@@]3(C)[C@H](CC[C@@H]4[C@H]3C[C@@H](O)[C@]3(C)[C@@H](C5=CC(=O)OC5)CC[C@]43O)C2)C[C@H](O)[C@@H]1O[C@H]1C[C@H](O)[C@H](O[C@H]2C[C@H](O)[C@@H](O)[C@@H](C)O2)[C@H](C)O1 (stereo in doubt),0.27 µM (active),0.121 µM (active),0.152 µM (active),0.171 µM (active),0.34 µM (active),0.152 µM (active),0.27 µM (active),0.152 µM (active),0.0605 µM (active),0.0959 µM (active),0.215 µM (active),0.215 µM (active),0.121 µM (active),0.191 µM (active),0.136 µM (active),0.303 µM (active),0.121 µM (active),0.0959 µM (active),0.136 µM (active),0.108 µM (active)
CCCCn1c(=O)n(Cc2ccccc2F)c(=O)c2[nH]c(Cc3ccc(NC(C)=O)cc3)nc21,inactive,inactive,18.7 µM (active),inactive,5.9 µM (active),,inactive,inactive,,,inactive,inactive,inactive,,11.8 µM (active),,18.7 µM (active),inactive,inactive,
